# Assay results reported in PubChem BioAssay (NCATS).
# Records with an inconclusive call do not appear. Active and inactive are the calls of the source. Unless noted, the call rests on the fitted dose curve.
# Key:
# [1] = Cytotoxicity counterscreen for inhibitors of SARS-CoV-2 cell entry (AID 1645845); settings: outcome: dose series up to 57.1 µM unless noted; further: nearly all actives have a fitted effect of over 50% in size; further: potency means the concentration at half of the fitted maximal effect
# In short: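 Counterscreen run in the same HEK293-ACE2 line as the pseudotyped-particle entry assay, without particles. Viability after 48 h at 37 C was read as ATP luminescence, scaled between cell-containing and cell-free wells.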
# [2] = Primary qHTS to identify inhibitors of SARS-CoV-2 cell entry (AID 1645846); settings: SARS-CoV-2 pseudovirus cell entry assay, luminescence; activity change, negative = inhibition: at 57.1 µM (top of the series) unless noted; further: nearly all actives have a fitted effect of over 45% in size; further: potency means the concentration at half of the fitted maximal effect
# In short: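 Luminescence readout (Bright-Glo luciferase) 48 h after pseudoparticle addition. HEK293-ACE2 cells, 1500/well; compound pre-incubation 1 h; Normalized to spike PP and bald PP.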
# [3] = VSVG counterscreen qHTS to identify inhibitors of SARS-CoV-2 cell entry (AID 1645847); further: potency means the concentration at half of the fitted maximal effect; nearly all actives have a fitted effect of over 65% in size
# In short: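 HEK293-ACE2 cells (Expi293F stably expressing human ACE2) were pretreated with compound for 1 h at 37 °C, then infected with MLV-based VSV-G pseudotyped particles for 48 h. Luciferase luminescence was normalized to VSV-G PP and bald PP wells.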
# [4] = Primary qHTS for inhibitors of nuclear receptor binding SET domain protein 2 (NSD2) in an isogenic RCH-ACV NSD2 p.E1099K mutant (9B) (AID 1645876; active means well fitted curve in the direction sought with a large enough effect; an effect the other way counts as inactive or inconclusive; further: nearly all actives have a fitted effect of over 70% in size)
# [5] = Primary qHTS for inhibitors of nuclear receptor binding SET domain protein 2 (NSD2) in an RCH-ACV wild type WT cells (2C) (AID 1645877; active means well fitted curve in the direction sought with a large enough effect; an effect the other way counts as inactive or inconclusive; further: nearly all actives have a fitted effect of over 70% in size)
# [6] = target: Glutathione peroxidase 1 (Homo sapiens) (UniProt P07203); experiment: Primary qHTS Assay for Inhibitors of Recombinant Selenoprotein Glutathione Peroxidase 1 (GPX1) (AID 1845191; active means well fitted curve in the direction sought with a large enough effect; an effect the other way counts as inactive or inconclusive; further: nearly all actives have a fitted effect of over 65% in size)
# Glutathione peroxidase 1 (Homo sapiens), sequence (P07203 whole entry, looked up): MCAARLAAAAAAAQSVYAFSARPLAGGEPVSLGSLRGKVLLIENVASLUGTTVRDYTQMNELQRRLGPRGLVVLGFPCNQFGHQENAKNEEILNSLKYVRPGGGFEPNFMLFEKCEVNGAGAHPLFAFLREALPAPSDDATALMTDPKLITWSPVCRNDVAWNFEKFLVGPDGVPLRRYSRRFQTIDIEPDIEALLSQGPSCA
# In short: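 GR-coupled readout: NADPH consumption tracked by fluorescence, ex 340/em 450 nm, at t=0 and after 15 min at RT. Final mix 10 nM GPX1, 1 mM GSH, 0.5 mM CHP, 0.5 mM NADPH, 100 nM GR, 0.01% BSA, following 30 min enzyme–compound preincubation.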
# [7] = target: Phospholipid hydroperoxide glutathione peroxidase GPX4 (Homo sapiens) (UniProt P36969); experiment: Primary qHTS Assay for Inhibitors of Recombinant Selenoprotein Glutathione Peroxidase 4 (GPX4) (AID 1845192; active means well fitted curve in the direction sought with a large enough effect; an effect the other way counts as inactive or inconclusive; further: nearly all actives have a fitted effect of over 65% in size)
# Phospholipid hydroperoxide glutathione peroxidase GPX4 (Homo sapiens), sequence (P36969 whole entry, looked up): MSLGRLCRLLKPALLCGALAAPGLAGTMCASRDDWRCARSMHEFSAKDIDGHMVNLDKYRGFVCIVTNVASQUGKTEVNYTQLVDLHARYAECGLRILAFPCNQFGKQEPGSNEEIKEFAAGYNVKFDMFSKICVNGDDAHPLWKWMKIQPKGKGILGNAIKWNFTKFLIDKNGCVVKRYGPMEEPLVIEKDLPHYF
# In short: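 Steps: GPX4 plus compound, 30 min RT; add GR/GSH/NADPH master mix; start with cumene hydroperoxide; read 340/450 nm fluorescence at 0 and 15 min. Finals were 200 nM GPX4, 1 mM GSH, 0.5 mM CHP, 0.5 mM NADPH, 100 nM GR.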
# [8] = qHTS drug screen for cell cycle checkpoint inhibitors in PARPi-resistant BRCA-mutant ovarian cancer cell lines. (AID 1963452); settings: PEO1/OlaR viability, CellTiter-Glo luminescence, 96 h, stronger effect = lower value
# In short: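 PEO1, PEO4 and PEO1/OlaR ovarian cancer cells, 600 per well, exposed 96 h at 37C to a dilution series. Viability read by CellTiter-Glo luminescence, normalized to DMSO and empty wells; activity summarized as Z-AUC.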
# [9] = target: Bile acid receptor (Homo sapiens) (UniProt Q96RI1); experiment: qHTS assay for small molecule agonists of farnesoid X receptor signaling (AID 588527); settings: HEK293T FXR-UAS-bla, beta-lactamase ratio, 16 h; stronger effect = higher value;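 further: 0% = vehicle basal and 100% = reference agonist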
# Bile acid receptor (Homo sapiens), sequence (Q96RI1 whole entry, looked up): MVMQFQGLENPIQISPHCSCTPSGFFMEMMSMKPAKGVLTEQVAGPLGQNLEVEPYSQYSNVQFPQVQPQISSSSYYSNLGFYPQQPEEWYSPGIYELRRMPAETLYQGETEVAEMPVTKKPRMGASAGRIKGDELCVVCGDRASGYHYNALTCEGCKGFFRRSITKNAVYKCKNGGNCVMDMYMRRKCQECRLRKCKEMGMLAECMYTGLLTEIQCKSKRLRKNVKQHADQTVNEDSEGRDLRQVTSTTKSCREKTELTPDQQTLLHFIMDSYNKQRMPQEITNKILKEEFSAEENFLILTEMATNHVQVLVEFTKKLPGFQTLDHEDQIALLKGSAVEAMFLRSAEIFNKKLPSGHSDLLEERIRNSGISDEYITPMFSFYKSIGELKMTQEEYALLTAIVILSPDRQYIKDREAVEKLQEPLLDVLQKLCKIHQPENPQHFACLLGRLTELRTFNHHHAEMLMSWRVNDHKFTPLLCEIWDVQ
# In short: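 FXR-UAS-bla HEK293T cells (10% dialyzed FBS) preincubated 5-7 h at 37 C, then compounds at up to 92 uM for 16 h at 37 C. CCF4 beta-lactamase read-out after 2 h RT. Normalized to chenodeoxycholic acid (100 uM) and DMSO; Hill fit gave EC50 and efficacy.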
# [10] = Validation screen for inhibitors of Lassa infection (AID 463096); further: on the % scale 0 is the no-effect control and ±100 the full control effect
smiles,measurement,setting,value
Cc1cccc(-c2nn3c(c2-c2ccnc4ccc(C(N)=O)cc24)CCC3)n1,Potency,[1],inactive
same,"activity change, negative = inhibition",[2],-4.65%
CN1CC[C@@H](NC(=O)Nc2ccc(C#N)cc2)C[C@@H]1c1nc2ccccc2[nH]1,Potency,[1],inactive
same,"activity change, negative = inhibition",[2],-7.47%
same,Potency,[3],24.1 µM (active)
C[C@H]1[C@H](O)[C@@H](C)/C=C/C=C/CC/C=C/C=C/C=C/C=C/[C@H](O[C@@H]2O[C@H](C)[C@@H](O)[C@H](N)[C@@H]2O)C[C@@H]2O[C@](O)(C[C@@H](O)[C@H](O)CC[C@@H](O)C[C@@H](O)C[C@@H](O)CC(=O)O[C@H]1C)C[C@H](O)[C@H]2C(=O)O,Potency,[1],inactive
same,"activity change, negative = inhibition",[2],-39.7%
same,Potency,[4],inactive
same,Potency,[5],inactive
same,Potency,[6],inactive
CCc1cnn2c(NCc3ccc[n+]([O-])c3)cc(N3CCCC[C@H]3CCO)nc12,Potency,[1],inactive
same,"activity change, negative = inhibition",[2],-54%
same,Potency,[3],0.0341 µM (active)
Cc1c(-c2ccc(-c3ccccc3F)cc2)nc2ccc(F)cc2c1C(=O)O,Potency,[1],inactive
same,"activity change, negative = inhibition",[2],-89.2%
same,Potency,[3],0.136 µM (active)
COc1cc2c(NC3CCN(C)CC3)nc(N3CCCN(C)CC3)nc2cc1OCCCN(C)C,Potency,[1],inactive
same,"activity change, negative = inhibition",[2],-3.44%
Cc1[nH]c2ccc(F)cc2c1-c1nc2c3cccnc3c3ncccc3c2[nH]1,Potency,[1],inactive
same,"activity change, negative = inhibition",[2],-96.1% [at 114 µM]
same,Potency,[3],1.75 µM (active)
C[C@H](Nc1nc(N[C@H](C)C(F)(F)F)nc(-c2cccc(Cl)n2)n1)C(F)(F)F,Potency,[1],inactive
same,"activity change, negative = inhibition",[2],-8.78%
CC1(C)CC(O)CC(C)(C)N1O,Potency,[1],inactive
same,"activity change, negative = inhibition",[2],-11.7%
same,Potency,[4],inactive
same,Potency,[5],inactive
same,Potency,[6],inactive
same,Potency,[7],inactive
same,Z-AUC,[8],0.107 (inactive)
same,Z-AUC,[8]; measured here: PEO1 parental Z-AUC,0.652
same,Z-AUC,[8]; measured here: PEO4 Z-AUC,0.604
Cc1cc(-c2nc3cc(F)ccc3s2)ccc1NC(=O)[C@@H](N)CCCCN,Potency,[1],22.4 µM (active)
same,Potency,[2],28.2 µM (active)
CCc1ccc(N(CC(C)C)S(=O)(=O)c2ccc(OCC3CCOCC3)c(CO)c2)cc1,Potency,[1],inactive
same,"activity change, negative = inhibition",[2],-88.5%
same,Potency,[3],24.1 µM (active)
COc1ccc(COc2ccc(Cc3cnc(N)nc3N)cc2OC)cc1,Potency,[1],inactive
same,"activity change, negative = inhibition",[2],-52.5%
same,Potency,[3],6.81 µM (active)
NS(=O)(=O)c1ccc(Cc2c(-c3cccc(-c4ccccc4)c3)nn(-c3nc(C(=O)O)cs3)c2CC2CC2)cc1,Potency,[1],inactive
same,"activity change, negative = inhibition",[2],-32.8%
same,Potency,[3],8.57 µM (active)
COc1cc(-c2cn(C)c(=O)c3cnccc23)cc(OC)c1CN(C)C,Potency,[1],inactive
same,Potency,[2],inactive
COc1ccc(Oc2cc(NCCC(F)(F)F)c3ncc(-c4ccc(C(=O)NC5CC5)c(C)c4)n3n2)c(F)c1F,Potency,[1],inactive
same,"activity change, negative = inhibition",[2],-12.1%
CCC(=O)OCC(=O)C1(OC(=O)CC)C(C)CC2C3CCC4=CC(=O)C=CC4(C)C3(F)C(O)CC21C (configuration not stated),Potency,[1],inactive
same,"activity change, negative = inhibition",[2],-47%
same,Potency,[3],1.92 µM (active)
Clc1ccc(-c2nc3sccn3c2/C=N/OCc2ccc(Cl)c(Cl)c2)cc1,activation,[9],14.7% (inactive)
same,Potency,[1],inactive
same,"activity change, negative = inhibition",[2],-8.8%
CCc1cccc2c3c([nH]c12)[C@@](CC)(CC(=O)O)OCC3,Potency,[1],inactive
same,"activity change, negative = inhibition",[2],-19.9%
C=CC(=O)N1CCC(Oc2cc3c(Nc4ccc(Cl)c(Cl)c4F)ncnc3cc2OC)CC1,Potency,[1],inactive
same,Potency,[3],0.961 µM (active)
Cn1cc(-c2c[nH]c3ncnc(N4CCOCC4)c23)cn1,Potency,[1],inactive
same,"activity change, negative = inhibition",[2],-0.441%
C[C@H]1CC2[C@@H]3CCC4=CC(=O)C=C[C@]4(C)[C@@]3(F)[C@@H](O)C[C@]2(C)[C@@]1(O)C(=O)CO (some centres not stated),Potency,[10],inactive
same,Potency,[1],inactive
same,Potency,[2],inactive
